# Experimental data reported in PubChem BioAssay (NCATS).
# The source made the active and inactive calls. Calls follow the shape of the full dose curve.
# Test: qHTS drug screen for cell cycle checkpoint inhibitors in PARPi-resistant BRCA-mutant ovarian cancer cell lines. (AID 1963452)
# Conditions: PEO1/OlaR viability, CellTiter-Glo luminescence, 96 h, stronger effect = lower value
# In short: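 PEO1, PEO4 and PEO1/OlaR ovarian cancer cells, 600 per well, exposed 96 h at 37C to a dilution series. Viability read by CellTiter-Glo luminescence, normalized to DMSO and empty wells; activity summarized as Z-AUC.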
# [1] = measured here: PEO1 parental Z-AUC
Structure (SMILES),Z-AUC,Z-AUC [1],Z-AUC (measured here: PEO4 Z-AUC)
CCC(C)SSc1ncc[nH]1 (stereo not given),-1.01 (inactive),-0.667,-0.908
CN(C)CCCNC(=O)c1ccc(-c2cc(O)c3ncccc3c2)cc1,-0.763 (inactive),-0.299,-0.292
CO[C@@H]1C(N(C)C(=O)c2ccccc2)C[C@H]2O[C@]1(C)n1c3ccccc3c3c4c(c5c6ccccc6n2c5c31)C(=O)NC4=O (stereo not given in full),0.0475 (inactive),0.0888,-0.413
CNC(=O)c1c(-c2ccc(F)cc2)oc2cc(N(CCO)S(C)(=O)=O)c(C3CC3)cc12,0.51 (inactive),0.436,0.532
COc1ccc(CCN(C)CCCOc2ccc(S(=O)(=O)c3[nH]c4ccccc4c3C(C)C)cc2)cc1OC,-0.498 (inactive),0.248,0.439
Cc1nn(Cc2ccccc2Cl)c(C)c1CN(C)CC(O)COc1ccc(Cl)cc1 (stereo not given),0.675 (inactive),0.673,0.908
Nc1[nH]nc2nnc(-c3c(-c4ccccc4)nn4ccccc34)cc12,-0.433 (inactive),0.0529,-0.206
CN1CC(=O)NC1=NC(=O)Nc1cccc(Cl)c1,0.638 (inactive),0.15,0.317
COc1cc([C@@H]2c3cc4c(cc3[C@@H](O[C@@H]3O[C@@H]5CO[C@@H](C)O[C@@H]5[C@H](O)[C@@H]3O)[C@H]3COC(=O)[C@H]23)OCO4)cc(OC)c1O,-0.699 (inactive),-1.32,-0.275
CN1CCc2c(n(Cc3ccc(C(=O)NO)cc3)c3ccccc23)C1,0.742 (inactive),0.892,0.628
COc1ccc2c(c1)c(C1=C(c3c[nH]c4ccccc34)C(=O)NC1=O)cn2CCCN(C)C,-1.63 (inactive),-0.951,-1.4
CCC(c1ccc(O)cc1)C(CC)c1ccc(O)cc1 (stereo not given),-0.216 (inactive),-0.74,-0.679
COc1nccc(-c2c(-c3ccc(F)cc3)ncn2C2CCC(O)CC2)n1 (stereo not given),1.26 (inactive),1.27,1.21
Nc1ncnc2c1c(-c1cccc(OCc3ccccc3)c1)cn2C1CC(CN2CCC2)C1 (stereo not given),-0.485 (inactive),-0.126,-0.746
COc1cc2ncn(-c3cc(OCc4ccccc4S(C)(=O)=O)c(C#N)s3)c2cc1OC,0.942 (inactive),0.779,0.362
COC(=O)N1CCN(Cc2cccc(NC(=O)Nc3ccc(C)nc3)c2F)CC1,-0.162 (inactive),-0.204,-0.622
CNC(=O)c1ccc2c(C(=Nc3cccc(CN(C)C)c3)c3ccccc3)c(O)[nH]c2c1,-0.0393 (inactive),0.42,0.638
Cc1ccc(C2=Nc3ccc(Cl)cc3OC2)cc1,1.28 (inactive),0.878,0.727
Cc1ccccc1C(=O)c1ccc(Nc2ccc(Br)cc2N)cc1Cl,-0.304 (inactive),0.73,0.429
COc1ccc(Cn2ccc3ccc(C(=O)NO)cc32)cc1,1.36 (inactive),1.01,1
Cc1ccc2c(=O)c3cccc(CC(=O)O)c3oc2c1C,0.508 (inactive),0.654,0.37
CC(C)(OCc1nn(Cc2ccccc2)c2ccccc12)C(=O)O,1.03 (inactive),1.11,1.54
NC(=O)c1ccc(N(C(N)=O)c2c(F)cccc2F)nc1-c1ccc(F)cc1F,-0.305 (inactive),-0.387,0.295
COc1ccc2nc3cc(Cl)ccc3c(Nc3cc(CN4CCCC4)c(O)c(CN4CCCC4)c3)c2n1,1.63 (inactive),0.591,1.29
CC(=O)Nc1cccc(-n2c(=O)n(C3CC3)c(=O)c3c(Nc4ccc(I)cc4F)n(C)c(=O)c(C)c32)c1,-0.972 (inactive),-1.33,-1.07
CN1N=C(N)c2cn([C@@H]3O[C@H](COP(=O)(O)O)[C@@H](O)[C@@H]3O)c3ncnc1c23,-0.375 (inactive),-0.488,-0.707
C[C@@H](O[C@H]1OCCN(Cc2n[nH]c(=O)[nH]2)[C@@H]1c1ccc(F)cc1)c1cc(C(F)(F)F)cc(C(F)(F)F)c1,-0.0654 (inactive),-0.373,-0.245
CC(C)Oc1cc(Nc2nc(N[C@@H](C)c3ccc(F)cn3)ncc2Cl)[nH]n1,-1.59 (inactive),-1.36,-0.661
Clc1ccc(C2(c3ccc(-c4cn[nH]c4)cc3)CCNCC2)cc1,0.223 (inactive),0.18,0.0319
COC(=O)Nc1ccc(-c2nc(N3CCOCC3)c3cnn(C4CCN(C(=O)OC)CC4)c3n2)cc1,0.0604 (inactive),-0.0911,-0.355
